# Records with an inconclusive call do not appear. The source made the active and inactive calls.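 Rule for the calls, unless noted: active = normalized viability below 100% at a tested concentration; inactive = the rest.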
# How the values were obtained:
# [1] = growth inhibition of DIPG glioma cells, dose response, cell-based, SU-DIPG-XVII, MIPE5.0, CellTiter-Glo, qHTS (AID 1347060; cut-off not given, nearly all actives have AC50 up to about 26 µM;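 note: cells exposed to compound for 48 hours before viability readout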); details: SU-DIPG-XVII viability, CellTiter-Glo ATP luminescence
# [2] = growth inhibition of DIPG glioma cells, dose response, cell-based, SU-DIPG-XIII, MIPE4.0, CellTiter-Glo, qHTS (AID 1347061; cut-off not given, nearly all actives have AC50 up to about 37 µM;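 note: cells exposed to compound for 48 hours before readout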); details: SU-DIPG-XIII viability, CellTiter-Glo ATP luminescence
# [3] = growth inhibition of DIPG glioma cells, dose response, cell-based, JHH-DIPG-1, MIPE4.0, CellTiter-Glo, qHTS (AID 1347062; cut-off not given, nearly all actives have AC50 up to about 27 µM;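 note: cells exposed to compound for two days before readout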); details: JHH-DIPG-1 viability, CellTiter-Glo ATP luminescence
# [4] = growth inhibition of DIPG glioma cells, dose response, cell-based, SU-DIPG-IV, MIPE4.0, CellTiter-Glo, qHTS (AID 1347063; cut-off not given, nearly all actives have AC50 up to about 30 µM;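 note: compound exposure lasted 48 hours before the viability readout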); details: SU-DIPG-IV viability, CellTiter-Glo ATP luminescence
# [5] = growth inhibition of DIPG glioma cells, dose response, cell-based, SU-DIPG-XIII, MIPE5.0, CellTiter-Glo, qHTS (AID 1347064; cut-off not given, nearly all actives have AC50 up to about 23 µM;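 note: cells exposed to compound for 48 hours before the viability read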); details: SU-DIPG-XIII viability, CellTiter-Glo ATP luminescence
# [6] = viability loss in pontine glioma line – cell-based, SU-DIPG-XXV, MIPE5.0, CellTiter-Glo, qHTS, dose response (AID 1347065; cut-off not given, nearly all actives have AC50 up to about 26 µM;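 note: cells exposed to compound for 48 hours before ATP readout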); details: CellTiter-Glo ATP luminescence
# [7] = SU-DIPG-VI glioma cell viability, MIPE4.0 library, CellTiter-Glo luminescence, qHTS (AID 1347066; cut-off not given, nearly all actives have AC50 up to about 30 µM;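 note: cells exposed to compound for 48 hours before readout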); details: CellTiter-Glo ATP luminescence
# [8] = JHH-DIPG-1 glioma cell viability, MIPE5.0 library, CellTiter-Glo luminescence, qHTS (AID 1347067; cut-off not given, nearly all actives have AC50 up to about 26 µM;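 note: cells exposed to compound for 48 hours before readout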); details: JHH-DIPG-1 glioma viability, CellTiter-Glo ATP luminescence
# [9] = SU-DIPG-XXV glioma cell viability, MIPE5.0 library, qHTS (AID 1347068; cut-off not given, nearly all actives have IC50 up to about 30 µM;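 note: cells exposed to compound for 48 hours before viability readout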)
# [10] = sensitizers of A549 cells to miR-34 induction, primary screen, imaging, A549 dox-inducible miR-34, nuclei and caspase counts (AID 1347080;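 active = compounds whose cell count with miR-34 switched on is under 0.7 times the count with it off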); details: A549 miR-34 inducible, Hoechst nuclei count, 48 h
# [11] = modifiers of HSF1 nuclear foci, imaging, Selleck Cancer Library (AID 1347162; in the data active = plate-normalised HSF1 focus index below about 0.46); details: human cells, at 10 µM; SSMD: measured here: HSF1 foci SSMD mean; cell count: measured here: cell number; plate-normalised HSF1 focus index: stronger effect = lower value
# [12] = survival rescue of mitochondrial mutant cells in low glucose, primary screen, MELAS cybrids, Rieske KO mouse fibroblasts, CellTiter-Glo (AID 1508586;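 active = mean z-score across replicates of 1.96 or higher in either the MELAS or the Rieske mutant cell line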;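 note: z relative to plate mean and SD of compound and empty wells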)
# [13] = ovarian cancer cell viability with rucaparib, profiling panel, oncology-focused library, rucaparib conditional (AID 1508598); details: patient-derived ovarian cancer cells, CellTiter-Glo viability, 144 h, stronger effect = lower value
# [14] = LFS_MB_P medulloblastoma growth inhibition, cell-based, chromothripsis tumors, cisplatin or BGB combos (AID 1671449; in the data active = inhibition above about 80%;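 note: cells exposed for 96 hours; 0% = vehicle DMSO and 100% = killing by high DMSO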); details: LFS_MB_P medulloblastoma cells
# [15] = HDN33 neuroblastoma growth inhibition, cell-based, chromothripsis tumors, cisplatin or BGB combos (AID 1671450; in the data active = inhibition above about 80%;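 note: cells exposed to compound for four days; 0% = vehicle DMSO and 100% = cell killing by high DMSO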); details: HDN33 neuroblastoma cells, stronger effect = higher value
# [16] = ICB984 medulloblastoma cell growth inhibition, synergistic combos for chromothripsis tumors, cisplatin or BGB combos (AID 1671451; call rule not given here;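 note: cells exposed for 96 hours before readout; 0% = vehicle DMSO and 100% = killing by high DMSO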); details: ICB984 medulloblastoma cells, drug combinations, stronger effect = higher value
# [17] = HTB85 osteosarcoma cell growth inhibition, synergistic combos for chromothripsis tumors, BGB or cisplatin IC20 combos (AID 1671453; in the data active = inhibition above about 80%;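 note: cells exposed for 96 hours before readout; 0% = vehicle DMSO and 100% = high DMSO killing control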); details: HTB85 osteosarcoma cells, drug combinations, stronger effect = higher value
# [18] = MDA-MB-436 breast carcinoma cell growth inhibition, synergistic combos for chromothripsis tumors, BGB or cisplatin combos (AID 1671458; call rule not given here;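 note: cells exposed for 96 hours; 0% = vehicle DMSO and 100% = killing by high DMSO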); details: MDA-MB-436 breast carcinoma growth inhibition, drug combinations, stronger effect = higher value
# [19] = growth inhibition of BT084 medulloblastoma cells, cell-based, ICGC_MB145, cisplatin and BGB IC40 combos (AID 1671461; in the data active = inhibition above about 80%;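 note: cells exposed to drugs for 96 hours; 0% = vehicle DMSO and 100% = high DMSO full killing control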); details: drug combinations, stronger effect = higher value
# [20] = growth inhibition of RCMB18 medulloblastoma cells, cell-based, cisplatin and BGB IC40 combos (AID 1671462; in the data active = inhibition above about 80%;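 note: cells exposed to compound for four days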); details: stronger effect = higher value
compound,measurement,setting,value
CC(=O)Nc1nc(C)c(-c2ccc(Cl)c(S(=O)(=O)NCCO)c2)s1,AC50,[1],10.5 µM (active)
same,AC50,[2],7.43 µM (active)
same,AC50,[3],13.2 µM (active)
same,AC50,[4],2.09 µM (active)
same,AC50,[5],14.8 µM (active)
same,AC50,[6],6.61 µM (active)
same,AC50,[7],2.64 µM (active)
same,AC50,[8],16.6 µM (active)
same,IC50,[9],16.6 µM (active)
same,fold change,"[10]; stronger effect = lower value, cell number ratio, induced over uninduced",1.06 (inactive)
same,fold change,[10]; measured here: relative caspase fold change +Dox/-Dox,0.869
same,cell count,"[10]; measured here: total cells with miR-34 induction, stronger effect = lower value",3490
same,cell count,[10]; measured here: total cells without miR-34 induction,3300
same,SSMD,[11],2.06
same,cell count,[11],7480
same,plate-normalised HSF1 focus index,[11],1.13 (inactive)
same,z-score,"[12]; MELAS cybrid survival, CellTiter-Glo 48 h, stronger effect = higher value",-0.084 (inactive)
same,z-score,"[12]; Rieske KO mouse fibroblast survival, CellTiter-Glo 72 h",1.03
same,viability,"[13]; at 0.000305 µM, OCI-C5x cells, with rucaparib 10 µM, 100% = cells with rucaparib alone",113% (inactive)
same,viability,"[13]; at 0.000305 µM, OCI-C5x cells, without rucaparib",119% (inactive)
same,viability,"[13]; at 0.000305 µM, OCI-P5x cells, with rucaparib 20 µM, 100% = cells with rucaparib alone",110% (inactive)
same,viability,"[13]; at 0.000305 µM, OCI-P5x cells, without rucaparib",117% (inactive)
same,viability,"[13]; at 0.00122 µM, OCI-C5x cells, with rucaparib 10 µM, 100% = cells with rucaparib alone",102% (inactive)
same,viability,"[13]; at 0.00122 µM, OCI-C5x cells, without rucaparib",126% (inactive)
same,viability,"[13]; at 0.00122 µM, OCI-P5x cells, with rucaparib 20 µM, 100% = cells with rucaparib alone",85.2% (active)
same,viability,"[13]; at 0.00122 µM, OCI-P5x cells, without rucaparib",107% (inactive)
same,viability,"[13]; at 0.00488 µM, OCI-C5x cells, with rucaparib 10 µM, 100% = cells with rucaparib alone",109% (inactive)
same,viability,"[13]; at 0.00488 µM, OCI-C5x cells, without rucaparib",123% (inactive)
same,viability,"[13]; at 0.00488 µM, OCI-P5x cells, with rucaparib 20 µM, 100% = cells with rucaparib alone",92.4% (active)
same,viability,"[13]; at 0.00488 µM, OCI-P5x cells, without rucaparib",112% (inactive)
same,viability,"[13]; at 0.0195 µM, OCI-C5x cells, with rucaparib 10 µM, 100% = cells with rucaparib alone",103% (inactive)
same,viability,"[13]; at 0.0195 µM, OCI-C5x cells, without rucaparib",120% (inactive)
same,viability,"[13]; at 0.0195 µM, OCI-P5x cells, with rucaparib 20 µM, 100% = cells with rucaparib alone",99.1% (active)
same,viability,"[13]; at 0.0195 µM, OCI-P5x cells, without rucaparib",115% (inactive)
same,viability,"[13]; at 0.0781 µM, OCI-C5x cells, with rucaparib 10 µM, 100% = cells with rucaparib alone",90.4% (active)
same,viability,"[13]; at 0.0781 µM, OCI-C5x cells, without rucaparib",125% (inactive)
same,viability,"[13]; at 0.0781 µM, OCI-P5x cells, with rucaparib 20 µM, 100% = cells with rucaparib alone",89.5% (active)
same,viability,"[13]; at 0.0781 µM, OCI-P5x cells, without rucaparib",107% (inactive)
same,viability,"[13]; at 0.313 µM, OCI-C5x cells, with rucaparib 10 µM, 100% = cells with rucaparib alone",93.3% (active)
same,viability,"[13]; at 0.313 µM, OCI-C5x cells, without rucaparib",116% (inactive)
same,viability,"[13]; at 0.313 µM, OCI-P5x cells, with rucaparib 20 µM, 100% = cells with rucaparib alone",88.3% (active)
same,viability,"[13]; at 0.313 µM, OCI-P5x cells, without rucaparib",108% (inactive)
same,viability,"[13]; at 1.25 µM, OCI-C5x cells, with rucaparib 10 µM, 100% = cells with rucaparib alone",95.9% (active)
same,viability,"[13]; at 1.25 µM, OCI-C5x cells, without rucaparib",122% (inactive)
same,viability,"[13]; at 1.25 µM, OCI-P5x cells, with rucaparib 20 µM, 100% = cells with rucaparib alone",92.7% (active)
same,viability,"[13]; at 1.25 µM, OCI-P5x cells, without rucaparib",110% (inactive)
same,viability,"[13]; at 5 µM, OCI-C5x cells, with rucaparib 10 µM, 100% = cells with rucaparib alone",94.4% (active)
same,viability,"[13]; at 5 µM, OCI-C5x cells, without rucaparib",132% (inactive)
same,viability,"[13]; at 5 µM, OCI-P5x cells, with rucaparib 20 µM, 100% = cells with rucaparib alone",39.1% (active)
same,viability,"[13]; at 5 µM, OCI-P5x cells, without rucaparib",60.5% (active)
same,inhibition,"[14]; at 0.5 µM, stronger effect = higher value",-45.2% (inactive)
same,inhibition,"[14]; measured here: combination with BGB IC20, at 0.005 µM",-29.7%
same,inhibition,"[14]; measured here: combination with BGB IC40, at 0.005 µM",-42%
same,inhibition,"[14]; measured here: combination with BGB IC40, at 0.05 µM",-7.74%
same,inhibition,"[14]; measured here: combination with cisplatin, at 0.5 µM, stronger effect = higher value",-52.3%
same,inhibition,"[14]; measured here: combination with cisplatin, at 5 µM, stronger effect = higher value",23.5%
same,inhibition,"[15]; BGB combo, at 5 µM",18.5%
same,inhibition,[15]; at 0.5 µM,22.6% (inactive)
same,inhibition,"[15]; cisplatin combo, at 5 µM",37%
same,inhibition,"[15]; measured here: with BGB IC20 combination, at 0.5 µM",13.7%
same,inhibition,"[15]; measured here: with cisplatin IC20 combination, at 0.5 µM",24.2%
same,inhibition,"[15]; single agent, at 5 µM",45%
same,inhibition,"[16]; BGB IC20 combo, at 0.005 µM",-5.45%
same,inhibition,"[16]; BGB IC40 combo, at 0.005 µM",3.46%
same,inhibition,"[16]; BGB IC40 combo, at 0.05 µM",30.7%
same,inhibition,[16]; at 0.5 µM,-2.76% (inactive)
same,inhibition,"[16]; cisplatin combo, at 0.05 µM",27.3%
same,inhibition,"[16]; cisplatin combo, at 0.5 µM",-19.5%
same,inhibition,"[16]; cisplatin combo, at 5 µM",2.87%
same,inhibition,"[16]; measured here: 5 uM single agent, at 5 µM",5.64%
same,inhibition,[17]; at 0.5 µM,10.5% (inactive)
same,inhibition,"[17]; measured here: with BGB IC20, at 0.5 µM",11.8%
same,inhibition,"[17]; measured here: with BGB IC20, at 5 µM",42.2%
same,inhibition,"[17]; measured here: with cisplatin IC20, at 0.5 µM",8.49%
same,inhibition,"[17]; measured here: with cisplatin IC20, at 5 µM",30.2%
same,inhibition,"[17]; single agent, at 5 µM",46.6%
same,inhibition,[18]; at 0.5 µM,1.41% (inactive)
same,inhibition,"[18]; measured here: BGB combination, at 0.5 µM",-2.21%
same,inhibition,"[18]; measured here: BGB combination, at 5 µM",-3.92%
same,inhibition,"[18]; measured here: cisplatin combination, at 0.5 µM",-6.73%
same,inhibition,"[18]; measured here: cisplatin combination, at 5 µM",-16.3%
same,inhibition,[19]; at 0.5 µM,10.3% (inactive)
same,inhibition,"[19]; cisplatin combination, at 0.5 µM",14.9%
same,inhibition,"[19]; cisplatin combination, at 5 µM",-88.1%
same,inhibition,"[19]; measured here: BGB IC40 combination 0.05 uM, at 0.05 µM",3%
same,inhibition,"[19]; single agent, at 5 µM",29.8%
same,inhibition,[20]; at 0.5 µM,9.76% (inactive)
same,inhibition,"[20]; cisplatin combo, at 5 µM",16.5%
same,inhibition,"[20]; measured here: BGB IC40 combination, at 0.05 µM",-25%
same,inhibition,"[20]; measured here: combination with cisplatin, at 0.5 µM",0.78%
same,inhibition,"[20]; single agent, at 5 µM",15.1%

# Reference: PubChem BioAssay
